Whole data set: some 18,000 sequences, median “TetR repression strength (sort-seq, GFP reporter)” near 0.23, cut for the highest 2% near 0.68. Many of the other results were omitted from the sample, so the highest values are more common in it than they were.
Molecular target: TetR (class B, Tn10) (UniProt P04483)
Assay: TetR repression strength (sort-seq, GFP reporter) (relative to tetO2 = 1); higher = stronger repression
Details: E. coli
Summary of the method: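 Escherichia coli SIG10-MAX cells carried a low-copy plasmid library in which eight operator positions were randomized between a constitutive promoter and sfGFP, and TetR was expressed constitutively. After 5 h of growth at 37 °C in LB with 50 µg/mL chloramphenicol, 10^6 cells were FACS-sorted into 13 fluorescence bins, and each bin was Illumina-sequenced. Repression strength was the top bin index plus one minus the read-weighted mean bin, divided by the value for the unaltered operator. Across three independent transformations, only library members with ≥30 reads in every replicate and a CV ≤0.5 were averaged.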

Sequence of TetR (class B, Tn10) (P04483 whole entry): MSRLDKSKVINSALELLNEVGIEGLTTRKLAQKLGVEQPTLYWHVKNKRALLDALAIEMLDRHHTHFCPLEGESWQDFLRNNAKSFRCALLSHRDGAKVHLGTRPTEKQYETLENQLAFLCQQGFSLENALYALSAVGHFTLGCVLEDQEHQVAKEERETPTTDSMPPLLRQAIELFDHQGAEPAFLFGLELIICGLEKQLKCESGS

Row | Sequence | TetR repression strength
1 | TCCCTTCCAGTTTCAGAGA | 0.819
2 | TCCCAATGAGTGGGCGAGA | 0.238
3 | TCCCGGAGAGTCCTTGAGA | 0.295
4 | TCCCGGATAGTCTTTGAGA | 0.125
5 | TCCCTCACAGTGTGGGAGA | 1.22
6 | TCCCCTTGAGTTGAGGAGA | 0.707
7 | TCCCTTCAAGTGCCCGAGA | 0.415
8 | TCCCTGCCAGTTCATGAGA | 0.0931
9 | TCCCGCGTAGTTAATGAGA | 0.421
10 | TCCCTGAGAGTCGAAGAGA | 1.18
11 | TCCCTCGAAGTAGGGGAGA | 0.154
12 | TCCCTTCTAGTTTTTGAGA | 0.415
13 | TCCCTGTTAGTTTGAGAGA | 0.856
14 | TCCCTGTGAGTTGGGGAGA | 0.189
15 | TCCCCACTAGTAAATGAGA | 0.726
16 | TCCCCACTAGTTAAGGAGA | 0.225
17 | TCCCAGTCAGTTCAGGAGA | 0.096
18 | TCCCGGGAAGTATTCGAGA | 0.391
19 | TCCCGTCTAGTACTCGAGA | 0.262
20 | TCCCTATCAGTCAATGAGA | 0.625
21 | TCCCGTGCAGTAATCGAGA | 0.749
22 | TCCCGTCAAGTGCCGGAGA | 0.325

Row | Sequence | TetR repression strength
23 | TCCCAGTCAGTCTTTGAGA | 0.726
24 | TCCCTAGTAGTGATAGAGA | 0.533
25 | TCCCGGAGAGTAGCGGAGA | 0.287
26 | TCCCTCCTAGTGTGGGAGA | 0.194
27 | TCCCTTACAGTTCCAGAGA | 0.363
28 | TCCCCGAGAGTGAGGGAGA | 0.129
29 | TCCCTGTGAGTTTGGGAGA | 0.424
30 | TCCCGGAGAGTGTATGAGA | 0.188
31 | TCCCGAAGAGTCTTAGAGA | 0.279
32 | TCCCTCTCAGTGTGGGAGA | 0.234
33 | TCCCAATCAGTTGAAGAGA | 0.279
34 | TCCCGCTTAGTCCTCGAGA | 0.44
35 | TCCCATTCAGTCAATGAGA | 0.457
36 | TCCCGTTTAGTCGCGGAGA | 0.215
37 | TCCCTTTGAGTATGGGAGA | 0.0551
38 | TCCCTTTCAGTAGCGGAGA | 0.798
39 | TCCCAGGCAGTGTGTGAGA | 0.207
40 | TCCCTAAGAGTCCTCGAGA | 0.353
41 | TCCCGTTCAGTGAGAGAGA | 0.516
42 | TCCCCTTAAGTCGAGGAGA | 0.157
43 | TCCCTATGAGTAGTAGAGA | 0.204
44 | TCCCCTCTAGTACGTGAGA | 0.207

Row | Sequence | TetR repression strength
45 | TCCCGGTAAGTAGGCGAGA | 1.05
46 | TCCCCTTGAGTTTGTGAGA | 0.323
47 | TCCCTATCAGTGTTAGAGA | 0.974
48 | TCCCTGTTAGTTGTAGAGA | 0.271
49 | TCCCTAACAGTGAGTGAGA | 0.514
50 | TCCCCCGGAGTACGTGAGA | 0.187
51 | TCCCTTAAAGTGTTGGAGA | 0.334
52 | TCCCTGTGAGTGAGAGAGA | 0.407
53 | TCCCAAAGAGTGGTAGAGA | 0.164
54 | TCCCTTGGAGTCGGCGAGA | 0.0727
55 | TCCCTTATAGTGTAGGAGA | 0.0398
56 | TCCCTCTCAGTGACAGAGA | 0.607
57 | TCCCGATCAGTGGCCGAGA | 0.565
58 | TCCCGAGTAGTCCTCGAGA | 0.207
59 | TCCCATTGAGTGCACGAGA | 0.443
60 | TCCCACGAAGTGCCTGAGA | 0.486
61 | TCCCTGAGAGTTGGTGAGA | 0.164
62 | TCCCGACTAGTTAGTGAGA | 0.25
63 | TCCCTATAAGTCAGTGAGA | 0.427
64 | TCCCTAATAGTGATAGAGA | 0.614
65 | TCCCTATCAGTTCGTGAGA | 0.423
66 | TCCCCGCGAGTAGGAGAGA | 0.405

Row | Sequence | TetR repression strength
67 | TCCCTATCAGTGAGTGAGA | 0.79
68 | TCCCTGTAAGTGACGGAGA | 0.796
69 | TCCCCAGTAGTAGTGGAGA | 0.246
70 | TCCCTATCAGTTGAAGAGA | 0.55
71 | TCCCGTTGAGTGTTGGAGA | 1.1
72 | TCCCCAGCAGTGAGGGAGA | 0.0743
73 | TCCCAGCTAGTGAACGAGA | 0.379
74 | TCCCGTAAAGTGGTGGAGA | 0.228
75 | TCCCAGGCAGTGGGGGAGA | 0.193
76 | TCCCAATCAGTTAGGGAGA | 0.146
77 | TCCCTCATAGTAAGAGAGA | 0.291
78 | TCCCGATCAGTGATAGAGA | 0.778
79 | TCCCATCTAGTTGGAGAGA | 0.371
80 | TCCCGTTAAGTTTCTGAGA | 0.302
81 | TCCCGCTCAGTGCCAGAGA | 0.801
82 | TCCCTGAAAGTATACGAGA | 0.205
83 | TCCCCTGCAGTATTAGAGA | 0.211
84 | TCCCAACAAGTGTTCGAGA | 0.0254
85 | TCCCCAGGAGTGATGGAGA | 0.176
86 | TCCCTGCGAGTGATAGAGA | 0.618
87 | TCCCGGATAGTATCAGAGA | 0.893
88 | TCCCGATCAGTGACTGAGA | 0.427

Row | Sequence | TetR repression strength
89 | TCCCGGGAAGTGGGGGAGA | 0.274
90 | TCCCGTATAGTCGGGGAGA | 0.216
91 | TCCCTAGTAGTTGGTGAGA | 0.177
92 | TCCCTTGCAGTCAATGAGA | 0.251
93 | TCCCAGGCAGTCGGTGAGA | 0.213
94 | TCCCGGTGAGTAAACGAGA | 0.0592
95 | TCCCATGGAGTGTAAGAGA | 0.236
96 | TCCCCGGTAGTTTGCGAGA | 0.971
97 | TCCCTCTCAGTTGATGAGA | 0.736
98 | TCCCCTAGAGTCTGAGAGA | 0.122
99 | TCCCCTATAGTGCTAGAGA | 0.285
100 | TCCCTAAAAGTCTACGAGA | 0.16
101 | TCCCCAAAAGTAGATGAGA | 0.081
102 | TCCCGCGTAGTTACCGAGA | 0.161
103 | TCCCTAACAGTGATTGAGA | 0.745
104 | TCCCCCTCAGTTGTAGAGA | 0.237
105 | TCCCTTTAAGTTCACGAGA | 0.199
106 | TCCCCGTCAGTGTGCGAGA | 0.333
107 | TCCCTTTGAGTAAGGGAGA | 0.152
